Reference: PubChem BioAssay (EPA / NIEHS)
Several values for one entry are separate records, joined by “and”; a condition that tells them apart may be missing. Equal entries are not always repeated. Some compounds were tested as several samples or in several runs, with calls that do not always agree. Activity calls are given as the source filed them. The calls were made as follows: active = hit-call score of the fitted dose curve at least 0.9, where 1 is the maximum; inactive = score below 0.9.

Assay: CCTE_Shafer_MEA_dev_mutual_information_norm: CCTE's Neural Network Formation Assay for Mutual Information Normalization, Shafer Lab (AID 2284091);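 as to AC50: potency is for a decrease in mutual information relative to DMSO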
Description: CCTE_Shafer_MEA_dev assay is conducted using Axion Biosystems 48 well microelectrode array (MEA) plates and Maestro recording system. Each well of the MEA plate contains a grid of 16 microelectrodes embedded in the culture surface. Electrically active cells, such as neurons, can be cultured over the electrodes, and electrical activity in these cells can be recorded extracellularly. The spontaneous firing of neurons is captured from each electrode on a microsecond timescale providing both temporally and spatially precise data. […] The CCTE_Shafer_MEA_dev assay uses primary cultures of rat cortical neurons. Recordings are made on days post-plating 5, 7, 9 and 12. As these cultures mature over time, neural networks develop functional activity and form cohesive networks in which electrical activity can be highly coordinated. CCTE_Shafer_MEA_dev_mutual_information_norm is 1 of 19 assay components of the CCTE_Shafer_MEA_dev assay. It is a measure of shared information between electrodes during a recording in a microelectrode array (MEA) using Axion Biosystems Maestro 768 channel amplifier with the AxIS adaptive spike detector. To collapse across multiple recordings made on days post-plating 5, 7, 9 and 12, the trapezoidal area-under-the-curve of the component is calculated.Data from the assay component CCTE_Shafer_MEA_dev_mutual_information_norm was analyzed into 1 assay endpoint. This assay endpoint, CCTE_Shafer_MEA_dev_mutual_information_norm, was analyzed in the negative analysis fitting direction relative to DMSO as the negative control and baseline of activity. Using a type of functional reporter, gain or loss-of-signal activity can be used to understand electrical activity.
On the day prior to culture, each well was coated thoroughly with 150 uL of 0.05% polyethyleneimine (PEI, Sigma Cat P3143) in 50 mM HEPES (Sigma Cat H7523) at a pH of 8. The plate was incubated at 37C for one hour. PEI was rinsed out with 500 uL of sterile water three times. Plates were stored at 4C until the day of culture. This culture was plated at a seeding density of 1.5 x 10^5 cells/well on a 48-well MEA plate, prepared as described above. Cells were administered via a 25 uL media/laminin ([…]; Sigma Cat L2020-1MG) drop directly onto the microelectrode array, as adding the cells with the laminin results in better attachment than pre-coating with laminin. After 2 hours, an additional 475 uL of cortical media was added and the cells returned to the incubator. Exposure starts at day 0 of plating and is continued over twelve days of network development until the experiment is terminated. Cells are fed with fresh medium on DIV 5 and 9, following the recordings on those days. The entire volume of media in the well is exchanged and any vehicle or compound treatment is renewed. Complete details are found in OP-NHEERL/ISTD/SBB/TJS/2015-03-r0 (available on request, email shafer.tim@epa.gov). Measurement of the electrical activity is non-invasive, and recordings can be made from the same plate over multiple different days of the culture. In cortical neurons, this allows for the measurement of extracellular action potentials over the period during which networks form in the MEA plate.

Row | SMILES | outcome | AC50
1 | COP(=O)(OC)O/C(=C\Cl)c1cc(Cl)c(Cl)cc1Cl | inactive | –
2 | O=C(O)C(F)(F)C(F)(F)C(F)(F)C(F)(F)C(F)(F)C(F)(F)F | inactive | –
3 | CCOP(=S)(OCC)Oc1nc(Cl)c(Cl)cc1Cl | inactive | 23.2 µM (active) and 15 µM (active)
4 | Cn1sc(Cl)cc1=O | – | 3.45 µM (active)
5 | CCC(=O)C(CC(C)N(C)C)(c1ccccc1)c1ccccc1 (configuration not stated) | – | 6.23 µM (active)
6 | CC(C)(C)c1cc(O)ccc1O | – | 2.1 µM (active)
7 | ClC1(Cl)C2(Cl)C3(Cl)C4(Cl)C(Cl)(Cl)C5(Cl)C3(Cl)C1(Cl)C5(Cl)C24Cl (configuration not stated) | – | 2.05 µM (active)
8 | O=C1C2(Cl)C3(Cl)C4(Cl)C(Cl)(Cl)C5(Cl)C3(Cl)C1(Cl)C5(Cl)C24Cl (configuration not stated) | – | 0.125 µM (active)
9 | C=C(C)C(=O)[O][Sn]([CH2]CCC)([CH2]CCC)[CH2]CCC | – | 0.0123 µM (active)
10 | CC(=O)[O][Hg][c]1ccccc1 | – | 0.0082 µM (active)
11 | O=C(O)C(F)(F)C(F)(F)C(F)(F)C(F)(F)C(F)(F)C(F)(F)C(F)(F)C(F)(F)C(F)(F)C(F)(F)F | inactive | –
